The other results are listed elsewhere or left out. Unmarked numbers belong to inactive results.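 Rule for the calls: active = mean activation above a set limit taken from an earlier procaspase-7 screen; inactive = the rest.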
Target: Caspase-7 (Homo sapiens) (UniProt P55210)
Assay: procaspase-7 activators, counter-screen for procaspase-3 activator project, biochemical, absorbance, triplicate, human (AID 488941);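 note: 0% = DMSO wells and 100% = DMSO plus 5 µM procaspase-7 enzyme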
Details: recombinant procaspase-7, Ac-DEVD-pNA absorbance; at 8.5 µM; active compounds read high; asp23/198/206-to-Ala mutant, cannot self-cleave

Sequence of Caspase-7 (Homo sapiens) (P55210 whole entry D23A/D198A/D206A): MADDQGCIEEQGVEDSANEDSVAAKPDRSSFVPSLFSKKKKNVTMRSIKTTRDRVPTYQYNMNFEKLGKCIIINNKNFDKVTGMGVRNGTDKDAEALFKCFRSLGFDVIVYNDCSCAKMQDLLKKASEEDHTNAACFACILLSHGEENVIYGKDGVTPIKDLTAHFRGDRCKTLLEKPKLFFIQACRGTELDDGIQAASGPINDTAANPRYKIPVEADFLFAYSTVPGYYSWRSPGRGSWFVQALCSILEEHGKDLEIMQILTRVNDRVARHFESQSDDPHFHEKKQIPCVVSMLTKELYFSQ

SMILES | activation
COc1ccc(CCNC(=O)COC(=O)c2ccc[nH]c2=O)cc1 | 3.85%
CCOc1ccc2nc(NCCNS(=O)(=O)c3ccccc3)c(C#N)cc2c1 | -21%
COc1ccc(-c2sc3ccc(OC)cc3c2C#Cc2ccccn2)cc1 | 6.29%
COC(=O)c1cnc(Nc2cc(C)ccc2OC)c2ccccc12 | -21.2%
CN1CCN(CCCNC(=O)c2ccc(/C=C3\Oc4ccccc4N(Cc4ccc(Cl)cc4)C3=O)cc2)CC1 | -19.9%
COC(=O)Cc1cc(=O)oc2c(C)c(O)ccc12 | -20.2%
Cc1nn(C)cc1CNC(=O)Nc1ccc(Cl)cc1 | 1.34%
O=C(CCNS(=O)(=O)c1ccccc1C(F)(F)F)NCc1ccc2c(c1)OCO2 | 1.59%
Oc1ccccc1C1=NN(c2ccccc2)C(c2ccccc2)C1 (stereo unspecified) | -21.3%
COc1ccccc1NS(=O)(=O)c1ccc(C(=O)N2CCN(c3ccccc3O)CC2)cc1 | 0.45%
COc1ccc2nc(Nc3nc4ccc(NC(C)=O)cc4s3)sc2c1 | -1.13%
